From PubChem BioAssay AID720537 (National Center for Advancing Translational Sciences (NCATS), 2013)
The whole screen tested about 1,600 compounds, of which about 55 (3%) were called active. Another 10% or so got no clear call; they are omitted. Calls follow the shape of the dose curve; as a rule, active = well fitted inhibition curve with a large enough effect; inconclusive = small, poorly fitted or top-dose-only effect; inactive = no such curve, though single readings can be large or run the other way. Only a sample is shown.

test: qHTS for Inhibitors of TGF-b: Hit Validation in HepG2 Cells using COP promoter; conditions: HepG2 COP-GFP TGF-b reporter, GFP fluorescence, 18 h, cells stimulated by added recombinant TGF-beta; series mostly up to 46.1 µM; activity, negative = inhibition: at the top concentration; also: nearly all actives have a fitted effect of over 70% in size
Excerpt: TGF-b is a main component in the TGF-b signaling pathway which plays diverse roles in cellular and development pathways. TGF-b is the mediated by the transcription factors Smads. Although the Smad-dependent pathway is the primary canonical TGF-b signaling node, TGF-b1 can also activate alternative signaling pathways, including those involving MAPK (ERK, JNK and p38). This interaction may mediate or enhance Smad-dependent responses, or can exert Smad-independent effects. The complexity of this signaling cascade allows the TGF-b superfamily to perform unique, overlapping or redundant functions. We believe that targeting the TGF-beta pathway at the Smad-transcription factor level may eliminate the consequences of disrupting the entire pathway and offer specificity without affecting other signaling pathways. Smad3 is the primary transducer of TGF-b's signals and Smad3 regulates many functions attributed to TGF-b signaling. We hypothesize that Smad3 inhibitors will selectively eliminate Smad3-specific TGF-beta signals without undesired off-target effects. We aim to identify Smad3-small molecule antagonists using a quantitative high throughput screening (qHTS) approach. A high-throughput assay was developed to screen the NIH Molecular Libraries Small Molecule Repository (MLSMR). This is a cell based assay, where TGF-b is tagged with GFP. This assays tests the hits identified from the primary screen in HepG2 cells, but using a cop promoter rather than a caga promoter. True actives from the primary screen will also be active in this assay. NIH Chemical Genomics Center [NCGC] NIH Molecular Libraries Probe Centers Network [MLPCN] MLPCN Grant: MH087449 Assay Submitter (PI): Sushil Rane, National Institute of Diabetes and Kidney Diseases
Suspensions of trypsinized HEPG2 COP-GFP cells were dispensed into white, tissue culture-treated, solid 1536-well plates at 5uL/well (1000 cells/well final concentration) in DMEM medium supplemented with 1% FBS. Plates were incubated at 37 degrees C for 2 hours, after which 23 nL of compounds or DMSO were delivered to each well using a pin tool. One uL of recombinant TGF-beta in DMEM (1% FBS) was then dispensed (500 pg/mL final concentration), and plates were incubated at 37 degrees C for 18 hours. The plates were measured on an Acumen eX3 Explorer plate reader for GFP fluorescence (ex488/em500-530). GFP values were calculated by determining the mean GFP fluorescence of individual cells, and compiling these values for each well to determine a total well GFP signal. The %Activity was determined from the corrected fluorescence values. A titration of the known TGF-B inhibitor SB431542 was included to monitor plate performance, while unstimulated HEPG2 (-TGF-B) control wells were used to normalize %Activity of identified inhibitors; unstimulated wells corresponded to 100%Activity (full inhibition), while stimulated cell controls (+DMSO) were used to normalize 0%Activity (no inhibition). Concentration-response curves were fitted to the signals arising from the resulting fluorescence. The concentration-effect curves were then classified based on curve quality (r2), response magnitude and degree of measured activity, and compounds were subsequently categorized based on their curve class.
Potency is read from the fitted curve at half-maximal effect.

Potency, active:
O=C(NC1=CC(=O)c2ccccc2C1=O)c1ccccc1 16.4 µM

activity, negative = inhibition, inactive:
Cc1nn(-c2ccccc2)c(C)c1/C=N/NC(=O)CSc1nc2ccccc2c(=O)n1-c1ccccc1 -7.84%, CCCOc1ccccc1C1CC(=O)Nc2cc3c(cc21)OCO3 (stereo not given) 1.95%, Cc1ccc(S(=O)(=O)Nc2ccc3c(c2)C(=O)N([C@H](C)CO)C[C@@H](C)[C@@H](CN(C)C(=O)Nc2cccc4ccccc24)O3)cc1 -0.193%, COc1cc(NC(=O)c2ccccc2NS(=O)(=O)c2ccc(Cl)s2)cc(OC)c1 59.7%, OCC1OC(n2cnc3c(N4CCCC4)ncnc32)C(O)C1O (stereo not given) 29.2%, CCOc1ccc(CCN2C(=S)N([C@@H](CC(C)C)CN3CCC[C@@H]3CN3C(=S)NC[C@@H]3Cc3ccc(O)cc3)C[C@@H]2CC(C)C)cc1 25.5%, Cc1cc(C)cc(N(CC(=O)N2CC=C(c3ccccc3)CC2)S(=O)(=O)c2c(C)noc2C)c1 1.43%, Cc1ccc(CN2CC(N3CCC(Cc4ccccc4)CC3)CS2(=O)=O)cc1 (stereo not given) 2.5%, COc1cccc2sc(N(CCCN(C)C)C(=O)CCS(=O)(=O)c3ccccc3)nc12 -68.6%, CCCOc1ccc(F)cc1-c1cc(C(=O)Nc2ccc(F)c(Cl)c2)[nH]n1 52.1%, S=C(NCC1COc2ccccc2O1)Nc1ccc(Br)cc1 (stereo not given) 30.5%, COc1cc(CC(=O)Nc2nc(-c3ccc(F)c(F)c3)cs2)cc(OC)c1OC 25%, CCOC(=O)C1=C(N)N(c2ccc(C)cc2)C2=C(C(=O)CCC2)C1c1cccs1 (stereo not given) 22.7%, CCOc1ccc(NS(=O)(=O)c2ccc(C(=O)NC3CCN(Cc4ccccc4)CC3)cc2)cc1 61.9%, COc1ccc(CNC(=O)C[C@H]2C[C@H](C(=O)N3CCOCC3)[C@@]3(CCC4CCCC4)c4[nH]c5ccc(Cl)cc5c4CCN3C2=O)cc1OC 53.4%, O=[N+]([O-])c1ccccc1S(=O)(=O)Nc1cccc2cccnc12 35.7%, c1ccc(-c2cn3c(n2)CCc2ccc4cccnc4c2-3)cc1 17.3%, Cc1ccc(C)c(S(=O)(=O)N2CCN(CC(=O)Nc3ccc([N+](=O)[O-])cc3)CC2)c1 15.9%, CC1CCc2c(nc3ncnn3c2Nc2ccc(OC(F)(F)F)cc2)C1 (stereo not given) 2.87%, COc1ccc(-c2onc(C)c2-c2ccc3c(c2)OCCO3)c(O)c1 42.4%, COc1ccccc1CSc1ncc(-c2ccc([N+](=O)[O-])cc2)[nH]1 54.3%, c1ccc2cc3c(NCCN4CCOCC4)ccnc3cc2c1 28.4%, Clc1ccc2c(c1)C1=C(C(c3ccncc3)O2)C(c2ccc(Br)cc2)n2ncnc2N1 (stereo not given) 13%, O=C(Nc1ccc(C2CC2(Cl)Cl)cc1)c1cccc([N+](=O)[O-])c1 (stereo not given) 18.1%, COc1cc(/C=C2\Oc3ccc(C#Cc4ccc(O)cc4)cc3C2=O)cc(OC)c1 0.311%, Oc1c(CN2CCN(c3ccc(F)cc3)CC2)cc(Cl)c2cccnc12 14%, CC(=O)c1ccc(-c2cnc3c(NC=O)cc(-c4cccc(NS(C)(=O)=O)c4)cn23)cc1 35.4%, Cc1nc(/N=C(\N)NC(=O)NC2CCCCC2)nc2ccccc12 87%, COc1ccc(-c2csc(NC3OC(=O)c4ccccc43)n2)cc1 (stereo not given) 69.1%, O=C(Nc1nnc(S(=O)(=O)N2CCCCCC2)s1)c1cccc(Br)c1 34.1%, OCCCNc1nccc(-c2cc(Nc3cccc(Cl)c3)ncn2)n1 22%, COc1cc(NC(=O)COC(=O)c2ccc([N+](=O)[O-])s2)cc(OC)c1OC 5.21%, CN(C)c1nc(N)nc(CSc2nnnn2-c2cccc3ccccc23)n1 47.2%, Cn1c(=O)n(C)c2cc(S(=O)(=O)N3CCCc4ccccc43)ccc21 19%, Fc1cc(F)c2nc(Nc3nc4c(F)cccc4s3)sc2c1 -4.89%, Cc1ccc(-c2nc3ccc(Br)cn3c2Cc2ccccc2C(F)(F)F)cc1 19.4%, COc1ccc(CC(=O)Nc2ccccc2NC(=O)c2ccco2)cc1OC 5.51%, Brc1ccc2nc(-c3ccccc3)c(Cc3ccccc3)n2c1 17.5%, CCCc1cc(-c2n[nH]c(=S)n2CC)c2ccccc2n1 3.17%, CN(c1ccccc1)S(=O)(=O)c1ccc(C(=O)N2CCN(c3ccccc3Cl)CC2)cc1 14.1%, CCC(C)N1C(=O)S/C(=C/c2ccc(Sc3nc4ccccc4[nH]3)o2)C1=O (stereo not given) 34.9%, COc1cccc(CNc2nc(NCc3ccccc3OC)nc3ccsc23)c1 13.8%, COc1c(C(C)C)oc2cc3oc(=O)ccc3cc12 67.8%, CC(=NNC(=S)N1CCCCCC1)c1ccccn1 14.9%, COC(=O)COc1cccc2c(=O)n(CC(=O)NCc3ccccc3)ccc12 5.12%, COc1ccc(C(=O)c2c3ccc([N+](=O)[O-])cc3[n+]([O-])n2CCCN)cc1 91%, CC(=O)c1cccc(-c2cnc3c(NC=O)cc(-c4ccc(N(C)C)cc4)cn23)c1 0.802%, O=c1[nH]c(CCl)nc2cc(-c3ccc(Cl)cc3)sc12 20.5%, O=C(Nc1ccc(Cl)cc1)Nc1nnc(/C=C/c2ccccc2)s1 -2.14%, Clc1cccc(Cc2c(-c3cccc(Cl)c3)nc3ccc(Cl)cn23)c1 18.8%, Cc1ccc(S(=O)(=O)Nc2nc3ccccc3nc2N2CCc3ccccc3C2)cc1 0.702%, Cc1cccc(NS(=O)(=O)c2ccc(-c3cnc(C4CC4)o3)cc2)c1 55.2%, COc1cncc(-c2cnc3sc(NCCc4ccccn4)nn23)c1 21.5%, Clc1ccc(Nc2nc(-c3cccs3)cs2)nc1 18.4%, O=C(CCC(=O)N1CCN(S(=O)(=O)c2ccc(Cl)cc2)CC1)NCc1cccc(C(F)(F)F)c1 25.9%, COC(=O)N/N=C/c1cn(CCCOc2ccc(C)cc2)c2ccccc12 47.4%, Cc1ccnc(NC(=O)C2CCN(S(=O)(=O)c3c(C)c(C)cc(C)c3C)CC2)c1 28.3%, COc1ccc2nc(N3CCN(C(=O)c4ccc([N+](=O)[O-])o4)CC3)sc2c1 -6.27%, Cc1cccc(-c2nc(Nc3ccc(O)cc3)c3ccccc3n2)c1 75.3%, CN(C)c1nc(=Nc2cccc(Cl)c2)ss1 14.4%, O=C(Nc1ccc(Br)cn1)c1ccc([N+](=O)[O-])o1 27%, O=C(/C(=C/c1cccc(Cl)c1)c1nc2ccccc2[nH]1)c1ccccc1 45.1%, COc1ccc(C)cc1S(=O)(=O)N1CCN(S(=O)(=O)c2cc(C(=O)O)ccc2C)CC1 -3.02%, CCN(CC)C(=O)C1=C(C)N(Cc2ccc(C(C)(C)C)cc2)C(=O)C(CC(=O)NCc2cccc3ccccc23)C1 (stereo not given) 48.3%, CN(C(=O)c1cccc(NC(=O)Cc2cccc([N+](=O)[O-])c2)c1)C1CCCCC1 13.5%, CN(C)CCNC(=O)c1ccc(Cl)c2cc3ccccc3nc12 -6.16%, FC(F)(F)c1ccccc1Cc1c(-c2ccccc2)nc2c3ccccc3ccn12 10.2%, CN(C)C(=O)c1cccc(-c2cnc3sc(NCc4ccc5c(c4)OCO5)nn23)c1 14.9%, Cc1oc2c(F)c(F)c(F)c(F)c2c1S(=O)(=O)Nc1cccc(C(F)(F)F)c1 54.8%
